Screens as filed in PubChem BioAssay.
Rows were chosen to be rich in hits. Some 14% of all compounds tested hit in one or more screens of this group.
FBPA Giardia inh – Giardia lamblia aldolase inhibition; A8B2U2; purified Giardia FBPA; Potency, µM (top dose mostly 59.6 µM), without a hit: top-dose activity, negative = inhibition, hits mostly inhibitors; actives 0.71% (n = 290,000); also: potency is read from the fitted curve at half-maximal effect; nearly all actives have a fitted effect of over 55% in size
Target sequence (A8B2U2 whole entry, looked up): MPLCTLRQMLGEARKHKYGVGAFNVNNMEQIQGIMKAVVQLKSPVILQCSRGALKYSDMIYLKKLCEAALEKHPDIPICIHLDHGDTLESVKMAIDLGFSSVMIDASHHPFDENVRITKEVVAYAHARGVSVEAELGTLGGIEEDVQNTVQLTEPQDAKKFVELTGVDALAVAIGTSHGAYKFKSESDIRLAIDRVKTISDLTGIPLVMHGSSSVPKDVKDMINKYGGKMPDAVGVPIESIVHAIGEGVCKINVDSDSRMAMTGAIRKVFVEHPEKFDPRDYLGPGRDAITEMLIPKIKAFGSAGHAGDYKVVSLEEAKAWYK
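Giardia FBPA (40 nM reagent) was preincubated 10 min at RT with compound (up to 57.5 uM final), then substrate plus GAPDH/TPI/NAD/arsenate coupling system with diaphorase/resazurin was added; resorufin fluorescence (525/598 nm) was read after 20 min.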
Pf growth 48h – P. falciparum growth inhibition at 48 hours (one generation) | Potency, µM (titrated, usually from 28.7 µM), without a hit: top-dose activity change, negative = inhibition, hits mostly inhibitors | actives 5.9% (n = 310,000) | P. falciparum luciferase growth in erythrocytes, 48 h; also: potency is read from the fitted curve at half-maximal effect
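Parasite viability was followed by luminescence of a genomically integrated firefly luciferase. Cultures held 0.1% parasitemia at 2% hematocrit (final), incubated under 5% CO2 at 37 C.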
Pf growth 96h – inhibits malaria parasite growth, 96 h. Potency, µM (titrated, usually from 28.7 µM), without a hit: top-dose activity change, negative = inhibition, most hits filed as inhibitors. actives 6.9% (n = 320,000). P. falciparum luciferase reporter growth, 96 h. AID 504834; also: potency is read from the fitted curve at half-maximal effect
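Compounds incubated with erythrocytes infected by luciferase-expressing P. falciparum (2% hematocrit, 0.05% parasitemia final) for 96 hours, 37 C in 5% CO2. Growth inhibition scored as decreased luciferase luminescence.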
Sm TGR inh – blocks Schistosoma mansoni thioredoxin glutathione reductase; Q962Y6; purified TGR, DTNB reduction, TNB absorbance 405 nm; Potency, µM (doses to about 114 µM), without a hit: top-dose activity change, negative = inhibition, actives largely listed as inhibitors; actives 3% (n = 360,000); AID 485364; also: potency is read from the fitted curve at half-maximal effect; nearly all actives have a fitted effect of over 60% in size
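Kinetic colorimetric format: TGR-catalysed, NADPH-driven DTNB reduction monitored via TNB absorbance. Enzyme dispensed at 20 nM; compound exposure 15 min at room temperature before reaction start.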
HCMV antiviral – human cytomegalovirus inhibition; HFF cells, HCMV-luciferase reporter, 72 h; stronger effect = lower value; activity change, negative = inhibition, % at 57.5 µM; actives 4.5% (n = 410,000); AID 1259415; in the data active = activity change below about -60%; inconclusive = no clear call, values can overlap the other calls; inactive = above about -39%
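Two compound doses tested in HFFs infected with HCMV-luciferase, MOI 1 PFU/cell, 72 h at 37C. Lysate luminescence read with OneGlo; data normalized against buffer-only and 10uM Salinomycin inhibitor controls.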
* hit, by the source's call; ? = inconclusive; / = no result given; + = active, no number. Unless noted, calls follow the shape of the dose curve; as a rule, active = well fitted curve in the direction sought with a large enough effect; inconclusive = small, poorly fitted or top-dose-only effect, or another doubt; inactive = no such curve, though single readings can be large; an effect the other way counts as inactive or inconclusive. % is scaled to controls: 0 for no effect and ±100 for the full control effect.

SMILES	FBPA Giardia inh	Pf growth 48h	Pf growth 96h	Sm TGR inh	HCMV antiviral
O=C(CCN1N=C(c2ccccc2)CCC1=O)NCC1COc2ccccc2O1 (centres undefined)	-12.8%	-4.6%	-22.1%	-3.1%	-14.0
Cc1c(C(=O)OC2CCCC2)[nH]c2c1C(=O)CC(c1ccco1)C2 (centres undefined)	1.9%	7.38µM*	?	-34.1%	-94.8*
COc1ccc(-c2c(C#N)c(SCC(=O)c3cc4ccccc4oc3=O)nc(C)c2C(=O)Nc2ccccc2)cc1	8.7%	?	11.7µM*	-2.8%	62.7
O=C(COC(=O)CCC(=O)c1ccc(F)cc1)NCc1ccc(Cl)cc1	/	/	/	/	-17.9
CCOC(=O)C1(C)CCN1C(=O)Cc1ccc(OC)cc1 (centres undefined)	/	/	/	/	2.1
O=c1nc(N/N=C/C=C/c2ccccc2)cn[nH]1	-28.1%	72.0%	?	-4.5%	14.5
CCc1cc(C(=O)NC2CCCc3c2cnn3-c2cccc(C)c2C)n(C)n1 (centres undefined)	-10.4%	-14.1%	11.1%	-6.7%	-85.9*
Cc1cccc(COCC(Cc2ccccc2)N2CCN(C(=O)c3ccc(Cl)c(Cl)c3)CCC2=O)c1 (centres undefined)	-5.8%	?	?	-1.7%	31.0
O=S(=O)(c1ccc(F)cc1)N1CCN(c2nc(-c3ccc(F)cc3)cs2)CC1	-6.5%	?	?	2.9%	?
CCO[C@@H]1OC(C(=O)Nc2ccccc2)=C[C@H](c2csc3ccccc23)[C@H]1CCCO	-4.4%	7.38µM*	?	6.7%	9.1
COc1ccc(C(=O)c2sc(Nc3ccccc3)nc2N)cc1OC	-2.4%	?	?	?	-92.1*
CCN(CC)c1ccc(C(NC(=O)C(C)C)c2ccc3cccnc3c2O)cc1 (centres undefined)	/	/	/	/	-98.7*
Cc1ccc(C(=O)N[C@@H](C)CN2C3=NC[C@@H](Cc4ccccc4)N3C[C@H]2Cc2ccc(O)cc2)cc1Br	1.4%	5.22µM*	2.94µM*	50.1µM*	10.6
CC1(C(=O)NS(=O)(=O)c2ccc3ccccc3c2)CCN1C(=O)CC1CCCCC1 (centres undefined)	/	/	/	/	-2.2
CC(=O)OCC(=O)c1c[nH]c2ccccc12	-16.0%	18.0%	0.3%	6.7%	58.1
CNC(=O)c1c(NC(=O)c2ccc(S(=O)(=O)N3CCC(C)CC3)cc2)sc2c1CCC2	/	/	/	-22.5%	-33.0
CCn1cc(C(=O)N[C@@H](CCSC)C(=O)NCCN2CCOCC2)c(=O)c2cc3c(cc21)OCO3	/	-28.2%	-10.9%	-3.2%	+
NC1=NC[C@H](Cc2ccccc2)N1CCc1cccc(F)c1	-13.3%	5.86µM*	3.7µM*	8.6%	8.9
Cc1ccc(C)c(C(=O)CCC(=O)OCn2nnc3ccccc3c2=O)c1	/	4.9%	11.2%	-25.5%	-34.3
C=C(CC[C@@H](C)[C@H]1CCC2[C@]1(C)CC[C@]13C[C@@]14CCC(OC(=O)/C=C/c1ccc(O)c(OC)c1)C(C)(C)[C@@H]4CC[C@@]23C)C(C)C (some centres undefined)	/	0.2%	?	/	/
Cc1ccc(-n2ncc3c2CCCC3NC(=O)c2ccccc2N2CCOCC2)cc1C (centres undefined)	/	?	-1.1%	0.0%	-21.0
Cc1nn(CCCC(=O)NCCc2ccccc2)c(=O)c2nccn12	4.5%	13.8%	11.6%	4.1%	-98.0*
O=C(CSc1nnc(CNC(=O)c2ccco2)o1)Nc1ccccc1F	/	9.9%	-9.7%	0.0%	-39.5
CC(C)(C)S(=O)N1C[C@@H]2CC(=O)C=C2[C@H]1CCO (some centres undefined)	/	/	/	/	-2.1
COc1ccc(OC)c(C2Nc3ccccc3NC3=C2C(=O)CC(C)(C)C3)c1 (centres undefined)	-7.2%	18.7%	4.15µM*	-7.7%	11.4
CC(=O)N1CC(=O)N=C1SCC(=O)Nc1nc(-c2ccccc2)c(-c2ccccc2)s1	1.9%	14.7µM*	?	-4.2%	51.3
COc1ccccc1C(=O)Nc1ccc2c(c1)CCCN2C(=O)c1ccccc1	-4.1%	-4.2%	-3.4%	-18.4%	?
Cc1cc(Nc2cccc(C(F)(F)F)c2)nc2ccc(NC(=O)c3cccc(Cl)c3)cc12	/	/	/	-0.4%	-103.9*
CC(C)c1ccc(C(=O)CC2(O)C(=O)N(CCc3ccccc3)c3ccc(Cl)cc32)cc1 (centres undefined)	/	/	/	-3.8%	-105.2*
N[C@H](C(=O)O)c1nn[nH]n1	-25.7%	/	/	/	/
